# Measured values taken from PubChem BioAssay AID1053117 (Broad Institute, 2014).
# Results with a measured potency or affinity are listed apart. Active and inactive are the calls of the source.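 The calls were made as follows: active = compounds lowering cell ATP signal with a fitted half-effect dose at most twice the top valid dose; inconclusive = flat curve with 30 to 70% signal loss, or bad fit; inactive = wrong direction, flat within 30%, or weaker than limit.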
# Assay: viability loss in HEK293 kidney cells – cell-based, cherry-picks, set 5, cytotoxicity control, dose response (AID 1053117);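 also: more negative means greater loss of ATP signal and more cytotoxicity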
# Conditions: HEK293T viability, CellTiter-Glo ATP luminescence, 72 h; series mostly up to 26 µM
compound,measurement,value
C=C1C(=O)O[C@@H]2C[C@@H](C)[C@@H]3C=CC(=O)[C@@]3(C)[C@@H](O)[C@H]12,outcome,inactive
